This passage reports growth inhibition results from PubChem BioAssay (NCI).

Compounds without any hit were thinned out: in the full panel of roughly 79,000, 15% have a hit. Unmarked numbers belong to inactive results. Cut-off read from the data, not from the text of the source: active = growth inhibition above about 70%; inactive = the rest. *1 amine or outer side, *2 acyl side, *3 side chain or, on linkers, in order; H or OH if unused. Where a SMILES comes first, the peptide text is derived from it. Bridges are numbered along the chain shown (N, C = ends). Roman numbers before positions name the chains, in order. [ ]: non-standard residue; d: D form. Actinocin(9to1) = Cc1c2oc3c(C)ccc(C(=O)[*:1])c3nc-2c(C(=O)[*:2])c(N)c1=O; NMeT = CN[CH](C(=O)O)[CH](C)O; Abu = CC[CH](N)C(=O)O; Sar = CNCC(=O)O

The nature of the test: NCI Yeast Anticancer Drug Screen. Data for the rad50 strain (AID 155).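 Note: 0% = growth of vehicle-only cultures of the same strain.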 The following applies: S. cerevisiae rad50 strain growth inhibition; at 50.0 µM; active compounds read high. The gist of the method:
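Growth of the mutant yeast was measured after compound exposure and referenced to vehicle-treated cultures.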
As for `CN(C)c1ccc(/C=C/c2ccccc2)cc1`, the growth inhibition is -3.6%. The result for `OCC12OCC(O1)C(O)C(O)C2O` (stereo not given) reads -14.6%; that for `COc1cccc(S(=O)(=O)c2c(C)cc(C)cc2C)c1`, -12.7%; that for `CC1(c2ccc3cccc(F)c3c2)OC(=O)c2ccccc21` (stereo not given), 2%. As for `Nc1[nH]c(=S)[nH]c(=O)c1N=Cc1ccc2c(c1)OCO2`, the figure is 13.2%; as for `O=c1[nH]c(=O)c2nccnc2[nH]1`, 9.1%. As for `O=C(O)c1ccc(Cl)cc1C(=O)c1ccc(Cl)cc1`, the figure is 1.25%; as for `CCOC(=O)C1(C)CCC(C(=O)OC)C1=O` (stereo not given), -36.1%. For `CCCCCCC(c1ccc(N(C)C)cc1)c1ccc(N(C)C)cc1`, the growth inhibition is -6.95%. As for `CCOC(=O)C(C(=O)OCC)=C(N)C(Cl)(Cl)Cl`, the figure is 0.2%; as for `COc1ccccc1OCc1nnc(SCC(=O)O)n1-c1ccccc1`, 3.75%; as for `CCO/C([O-])=C(\C=N\S(=O)(=O)c1ccc(C)cc1)[n+]1ccc(C)cc1`, 13.8%. As for `Cc1ccc2nc(CN(CCO)CCO)cc(=O)n2c1`, the figure is 34.4%; as for `CCCCCCc1c(N)nc(N)[nH]c1=O`, 4.3%; as for `CN(C)CCSS(=O)(=O)O`, -4.9%.

As to `O=C(Nc1ccc(Cl)cc1)Nc1nnc(-c2cccc(-c3nnc(NC(=O)Nc4ccc(Cl)cc4)o3)c2)o1`, the growth inhibition is 39.1%.

For the molecule `CC(CC(=O)O)(CC(=O)O)c1ccccc1`, the growth inhibition is 19.6%.

Take `NCS(=O)(=O)O`: the growth inhibition is -12.8%. The result for `Cc1cc(=O)n2[nH]nnc2n1` reads 10.5%. As for `Cc1cccc(C(C)(C)C)c1NC(=O)CC1C(=O)Nc2ccccc2S1(=O)=O` (stereo not given), the figure is 4.85%; as for `C(=C\C(SCc1ccccc1)SCc1ccccc1)/c1ccccc1`, -43%; as for `Cc1ccc(C)n1N(c1ccccc1)c1ccccc1`, -13.6%. As for `CCCCc1c2c(nc3c1CCCC3=O)C(=O)CCC2`, the figure is -11.3%. Take `COc1cccc(C2c3cc4c(cc3OC(C)(O)C2C)OCO4)c1OC` (stereo not given): the growth inhibition was 22.6%. As for `CCC(N)C(=O)NC(C(N)=O)C(C)C` (stereo not given) (H-[Abu]-Val-NH2; configuration not given here), the figure is 11.1%. As for `O=C1c2cc3c(cc2CC12Cc1cc4c(cc1C2)CCC4)CCC3`, the figure is -14.6%; as for `Cc1cccc(C)c1NC(=O)C(=O)CC(=O)CO`, -9.45%; as for `CCCCC(=O)c1ccc2ccccc2c1O`, 6.9%.

As for `C1CC2CCC1CN(C1COC(N3CC4CCC(CC4)C3)CO1)C2` (stereo not given), the growth inhibition was -5.15%. As for `c1ccc(Nc2ccc3ccccc3n2)cc1`, the figure is 40.6%; as for `O=c1c2c(-c3ccccc3)onc2n(-c2ccccc2)c(=O)n1-c1ccccc1`, -20.4%. As for `Cc1c2oc3c(C)ccc(C(=O)NC4C(=O)NC(C(C)C)C(=O)N5CCCC5C(=O)N(C)CC(=O)N(C)C(C(C)O)C(=O)OC4C)c3nc-2c(C(=O)NC2C(=O)NC(C(C)C)C(=O)N3CCCC3C(=O)N(C)CC(=O)N(C)C(C(C)O)C(=O)OC2C)c(N)c1=O` (stereo not given) (I: TVP[Sar][NMeT] / II: TVP[Sar][NMeT]; ester I:1-I:C, II:1-II:C; linker I:N-II:N via Actinocin(9to1); configuration not given here), the figure is 19.4%; as for `CCCCCCCCCCCCCCCCCC[N+](C)(C)Cc1c(Cl)c(Cl)c(Cl)c(Cl)c1Cl`, 10.8%. The result for `C/C(=N\NC(=O)c1ccccc1O)c1cccc(/C(C)=N/NC(=O)c2ccccc2O)n1.O=S(=O)([O-])[O-].[Fe+2]` reads 11.4%; that for `CC1=CN2C(c3ccc(Cl)cc3)=NON(c3ccc(C)cn3)C2C=C1` (stereo not given), -21.6%. With `O=C(Nc1ccccc1)C1(Cl)CCCCC1`, the growth inhibition is 11.7%. On to `O=C(O)CCCc1ccc(O)cc1`, for which the growth inhibition is 7.1%. The result for `COc1cc(/C=C2\SC(=S)N(/C=C(/C#N)C(=O)c3ccc4ccccc4c3)C2=O)cc(OC)c1OC` reads 21.3%; that for `NC(N)=NCCCC(O)C(=O)O` (stereo not given), -10.6%; that for `CNn1c(-c2ccccc2)n[nH]c1=O`, 6.65%.
